The record followed here is paper PMC11006913.

Where a chain is given by its changes, count along the chain named.

Sequence of VAX1 (Homo sapiens, UniProt Q5SQQ9 86-172) (Q5SQQ9 86-172): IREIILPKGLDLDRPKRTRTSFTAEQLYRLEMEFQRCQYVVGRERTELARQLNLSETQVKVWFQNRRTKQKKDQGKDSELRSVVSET
Sequence of ALX3 (Homo sapiens, UniProt O95076 139-225, N203S) (O95076 139-225 N203S): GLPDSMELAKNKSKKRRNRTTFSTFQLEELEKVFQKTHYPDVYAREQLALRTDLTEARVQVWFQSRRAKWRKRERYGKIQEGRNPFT
Sequence of HOXA2 (Homo sapiens, UniProt O43364 129-215, Y150S) (O43364 129-215 Y150S): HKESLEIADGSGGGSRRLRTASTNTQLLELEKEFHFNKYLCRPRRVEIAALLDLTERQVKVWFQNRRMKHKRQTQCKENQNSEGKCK
Sequence of ALX3 (Homo sapiens, UniProt O95076 139-225, L168Q) (O95076 139-225 L168Q): as the sequence (O95076 139-225 N203S) above, with L30Q, S65N counted along it
Sequence of HOXC10 (Q9NYD6 254-340 K271E): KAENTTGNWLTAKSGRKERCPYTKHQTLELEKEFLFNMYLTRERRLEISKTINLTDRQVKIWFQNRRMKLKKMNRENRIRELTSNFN
Sequence of ALX3 (Homo sapiens, UniProt O95076 139-225, N203Q) (O95076 139-225 N203Q): as the sequence (O95076 139-225 N203S) above, with S65Q counted along it

One test concerns the target ALX3 (Homo sapiens, UniProt O95076 139-225, N203Q). As to the kind of experiment: PBM; 200 nM protein, PBS. The settings on record: dsDNA, one strand shown.
Regarding CGGCCCCC, the binding signal was 7.78 upbm affinity estimate (log intensity, higher = more binding, comparable within an allelic series).
For the sequence CCCAGAGG, the binding signal was 7.67 upbm affinity estimate (log intensity, higher = more binding, comparable within an allelic series).

The target in another test is T1, PAX4 (Homo sapiens, UniProt O43316 9-242, R200Q).
T1 sequence: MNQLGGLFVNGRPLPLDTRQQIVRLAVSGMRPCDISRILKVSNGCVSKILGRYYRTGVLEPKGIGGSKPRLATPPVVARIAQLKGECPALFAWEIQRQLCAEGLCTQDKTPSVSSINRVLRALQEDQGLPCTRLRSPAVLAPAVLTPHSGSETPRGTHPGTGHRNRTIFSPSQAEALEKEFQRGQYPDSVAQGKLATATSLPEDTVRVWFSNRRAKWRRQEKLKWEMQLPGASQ
As to the kind of experiment: PBM; 200 nM protein, PBS. The settings on record: dsDNA, one strand shown.
On to CCGAATTA, for which the binding signal was 11.8 upbm affinity estimate (log intensity, higher = more binding, comparable within an allelic series).
CGGCCCCA: the binding signal was 9.28 upbm affinity estimate (log intensity, higher = more binding, comparable within an allelic series).
Take ACCAATCA: the binding signal was 10.7 upbm affinity estimate (log intensity, higher = more binding, comparable within an allelic series).
For the sequence GAAGCCGC, the binding signal was 9.31 upbm affinity estimate (log intensity, higher = more binding, comparable within an allelic series).

The target in another test is HOXA2 (Homo sapiens, UniProt O43364 129-215, R185K). Description: PBM; 200 nM protein, PBS. The settings on record: dsDNA, one strand shown.
Sequence of HOXA2 (Homo sapiens, UniProt O43364 129-215, R185K) (O43364 129-215 R185K): as the sequence (O43364 129-215 Y150S) above, with S22Y, R57K counted along it
With GCCCATTA, the binding signal is 13.1 upbm affinity estimate (log intensity, higher = more binding, comparable within an allelic series).
The same measure, in the same setting: the figure for CACTGGGG is 10.1 upbm affinity estimate (log intensity, higher = more binding, comparable within an allelic series); for AGGGGGCG it is 10.2 upbm affinity estimate (log intensity, higher = more binding, comparable within an allelic series); for CGGCCCCC it is 9.86 upbm affinity estimate (log intensity, higher = more binding, comparable within an allelic series).
Turning to CCGAGGGC, the binding signal was 10.3 upbm affinity estimate (log intensity, higher = more binding, comparable within an allelic series).
The same measure, in the same setting: the result for CCCAGAGG reads 10.2 upbm affinity estimate (log intensity, higher = more binding, comparable within an allelic series).

The next test has as its target T2, PAX4 (Homo sapiens, UniProt O43316 9-242, F177V).
T2 sequence: T1 sequence with F169V, Q192R
As to the kind of experiment: PBM; 200 nM protein, PBS. As to conditions: dsDNA, one strand shown.
Turning to CCGAATTA, the binding signal is 10.4 upbm affinity estimate (log intensity, higher = more binding, comparable within an allelic series).
Consider CGGCCCCA, for which the binding signal is 9.21 upbm affinity estimate (log intensity, higher = more binding, comparable within an allelic series).
Consider ACCAATCA, for which the binding signal is 9.96 upbm affinity estimate (log intensity, higher = more binding, comparable within an allelic series).
For the sequence GAAGCCGC, the binding signal was 9.32 upbm affinity estimate (log intensity, higher = more binding, comparable within an allelic series).

The next test addresses HOXC10 (Homo sapiens, UniProt Q9NYD6 254-340, K271E). Description: PBM; 200 nM protein, PBS. As to conditions: dsDNA, one strand shown.
Regarding GCGGGTCC, the binding signal is 10 upbm affinity estimate (log intensity, higher = more binding, comparable within an allelic series).
Still for that read-out and setting: the figure for CACTGGGG is 10 upbm affinity estimate (log intensity, higher = more binding, comparable within an allelic series); for CTGGCGCA it is 10 upbm affinity estimate (log intensity, higher = more binding, comparable within an allelic series).
As for AGGGGGCG, the binding signal is 9.95 upbm affinity estimate (log intensity, higher = more binding, comparable within an allelic series).
In the case of CCCCTCAG, the binding signal is 10.1 upbm affinity estimate (log intensity, higher = more binding, comparable within an allelic series).
In the case of GAGTTCCC, the binding signal is 10 upbm affinity estimate (log intensity, higher = more binding, comparable within an allelic series).

The target in the next test is MSX2 (Homo sapiens, UniProt P35548 130-214). Description: PBM; 200 nM protein, PBS. As to conditions: dsDNA, one strand shown.
Sequence of MSX2 (Homo sapiens, UniProt P35548 130-214) (P35548 130-214): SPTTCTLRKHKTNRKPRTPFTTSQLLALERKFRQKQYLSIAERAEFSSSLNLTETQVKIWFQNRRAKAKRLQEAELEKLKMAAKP
Turning to CGTCCAGC, the binding signal was 9.6 upbm affinity estimate (log intensity, higher = more binding, comparable within an allelic series).
The same measure, in the same setting: the result for CCGAGGGC reads 9.42 upbm affinity estimate (log intensity, higher = more binding, comparable within an allelic series).
In the case of GAAGCCGC, the binding signal was 9.58 upbm affinity estimate (log intensity, higher = more binding, comparable within an allelic series).

The target in another test is ALX3 (Homo sapiens, UniProt O95076 139-225). Description: PBM; 200 nM protein, PBS. As to conditions: dsDNA, one strand shown.
Sequence of ALX3 (Homo sapiens, UniProt O95076 139-225) (O95076 139-225): as the sequence (O95076 139-225 N203S) above, with S65N counted along it
As for CTGGCGCA, the binding signal is 7.58 upbm affinity estimate (log intensity, higher = more binding, comparable within an allelic series).
Consider CGCCTGCC, for which the binding signal was 7.56 upbm affinity estimate (log intensity, higher = more binding, comparable within an allelic series).
As to CGGCCCCC, the binding signal is 7.73 upbm affinity estimate (log intensity, higher = more binding, comparable within an allelic series).
For CCCAGAGG, the binding signal is 7.71 upbm affinity estimate (log intensity, higher = more binding, comparable within an allelic series).

Another test deals with T3, PAX4 (Homo sapiens, UniProt O43316 9-242, F177Y).
T3 sequence: T1 sequence with F169Y, Q192R
As to the kind of experiment: PBM; 200 nM protein, PBS. As to conditions: dsDNA, one strand shown.
For CCGAATTA, the binding signal was 11.1 upbm affinity estimate (log intensity, higher = more binding, comparable within an allelic series).
Take CGGCCCCA: the binding signal is 9.24 upbm affinity estimate (log intensity, higher = more binding, comparable within an allelic series).
On to ACCAATCA, for which the binding signal was 10.1 upbm affinity estimate (log intensity, higher = more binding, comparable within an allelic series).
Turning to GAAGCCGC, the binding signal is 9.18 upbm affinity estimate (log intensity, higher = more binding, comparable within an allelic series).

Another test has as its target VAX1 (Homo sapiens, UniProt Q5SQQ9 86-172). As to the kind of experiment: PBM; 200 nM protein, PBS. As to conditions: dsDNA, one strand shown.
Regarding GCCCATTA, the binding signal was 12.8 upbm affinity estimate (log intensity, higher = more binding, comparable within an allelic series).
Regarding CAGGGCCC, the binding signal is 7.03 upbm affinity estimate (log intensity, higher = more binding, comparable within an allelic series).
Still for that read-out and setting: the result for CGCCTGCC reads 7.07 upbm affinity estimate (log intensity, higher = more binding, comparable within an allelic series).

The next test addresses ALX3 (Homo sapiens, UniProt O95076 139-225, L168Q). Description: PBM; 200 nM protein, PBS. As to conditions: dsDNA, one strand shown.
Turning to CTGGCGCA, the binding signal is 7.71 upbm affinity estimate (log intensity, higher = more binding, comparable within an allelic series).
The same measure, in the same setting: the figure for CGCCTGCC is 7.74 upbm affinity estimate (log intensity, higher = more binding, comparable within an allelic series).
In the case of CGGCCCCC, the binding signal was 7.68 upbm affinity estimate (log intensity, higher = more binding, comparable within an allelic series).
Turning to CCCAGAGG, the binding signal is 7.65 upbm affinity estimate (log intensity, higher = more binding, comparable within an allelic series).

The target of a further test is ALX3 (Homo sapiens, UniProt O95076 139-225, L168V). Description: PBM; 200 nM protein, PBS. As to conditions: dsDNA, one strand shown.
Sequence of ALX3 (Homo sapiens, UniProt O95076 139-225, L168V) (O95076 139-225 L168V): as the sequence (O95076 139-225 N203S) above, with L30V, S65N counted along it
For the sequence CTGGCGCA, the binding signal was 7.74 upbm affinity estimate (log intensity, higher = more binding, comparable within an allelic series).
In the case of CGCCTGCC, the binding signal is 7.77 upbm affinity estimate (log intensity, higher = more binding, comparable within an allelic series).
As for CGGCCCCC, the binding signal was 7.67 upbm affinity estimate (log intensity, higher = more binding, comparable within an allelic series).
With CCCAGAGG, the binding signal is 7.63 upbm affinity estimate (log intensity, higher = more binding, comparable within an allelic series).

The target in a further test is MSX2 (Homo sapiens, UniProt P35548 130-214, F161Y). As to the kind of experiment: PBM; 200 nM protein, PBS. The settings on record: dsDNA, one strand shown.
Sequence of MSX2 (Homo sapiens, UniProt P35548 130-214, F161Y) (P35548 130-214 F161Y): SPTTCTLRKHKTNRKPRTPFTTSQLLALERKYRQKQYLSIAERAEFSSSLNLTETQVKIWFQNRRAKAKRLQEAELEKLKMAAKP
Take CGTCCAGC: the binding signal is 9.74 upbm affinity estimate (log intensity, higher = more binding, comparable within an allelic series).
Take CCGAGGGC: the binding signal was 9.43 upbm affinity estimate (log intensity, higher = more binding, comparable within an allelic series).
On to GAAGCCGC, for which the binding signal was 9.63 upbm affinity estimate (log intensity, higher = more binding, comparable within an allelic series).

The target of the next test is VAX1 (Homo sapiens, UniProt Q5SQQ9 86-172, T142I). As to the kind of experiment: PBM; 200 nM protein, PBS. The settings on record: dsDNA, one strand shown.
Sequence of VAX1 (Homo sapiens, UniProt Q5SQQ9 86-172, T142I) (Q5SQQ9 86-172 T142I): as the sequence (Q5SQQ9 86-172) above, with T57I counted along it
On to GCCCATTA, for which the binding signal was 12.2 upbm affinity estimate (log intensity, higher = more binding, comparable within an allelic series).
Regarding CAGGGCCC, the binding signal was 7.1 upbm affinity estimate (log intensity, higher = more binding, comparable within an allelic series).
For the sequence CGCCTGCC, the binding signal was 7.24 upbm affinity estimate (log intensity, higher = more binding, comparable within an allelic series).

The target in a further test is T4, PAX4 (Homo sapiens, UniProt O43316 9-242, R227W).
T4 sequence: T1 sequence with Q192R, R219W
As to the kind of experiment: PBM; 200 nM protein, PBS. The settings on record: dsDNA, one strand shown.
As for CCGAATTA, the binding signal was 10.9 upbm affinity estimate (log intensity, higher = more binding, comparable within an allelic series).
Turning to CGGCCCCA, the binding signal was 9.25 upbm affinity estimate (log intensity, higher = more binding, comparable within an allelic series).
Same read-out and setting: the figure for ACCAATCA is 10 upbm affinity estimate (log intensity, higher = more binding, comparable within an allelic series).
On to GAAGCCGC, for which the binding signal was 9.34 upbm affinity estimate (log intensity, higher = more binding, comparable within an allelic series).

The next test concerns the target HOXA2 (Homo sapiens, UniProt O43364 129-215, Y150S). As to the kind of experiment: PBM; 200 nM protein, PBS. As to conditions: dsDNA, one strand shown.
For the sequence CACTGGGG, the binding signal is 10.4 upbm affinity estimate (log intensity, higher = more binding, comparable within an allelic series).
On the same count and under the same terms, the figure for AGGGGGCG is 10.3 upbm affinity estimate (log intensity, higher = more binding, comparable within an allelic series); for CGGCCCCC it is 10.3 upbm affinity estimate (log intensity, higher = more binding, comparable within an allelic series); for CCGAGGGC it is 10.3 upbm affinity estimate (log intensity, higher = more binding, comparable within an allelic series).
As to CCCAGAGG, the binding signal is 10.3 upbm affinity estimate (log intensity, higher = more binding, comparable within an allelic series).

The target of another test is HOXA7 (Homo sapiens, UniProt P31268 116-202, W177C). Description: PBM; 200 nM protein, PBS. As to conditions: dsDNA, one strand shown.
Sequence of HOXA7 (P31268 116-202 W177C): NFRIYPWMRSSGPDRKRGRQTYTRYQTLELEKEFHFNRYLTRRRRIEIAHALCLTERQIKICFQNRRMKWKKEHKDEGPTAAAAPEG
With CGTCCAGC, the binding signal was 8.41 upbm affinity estimate (log intensity, higher = more binding, comparable within an allelic series).
For GCCCATTA, the binding signal was 8.75 upbm affinity estimate (log intensity, higher = more binding, comparable within an allelic series).
GGCCATTA: the binding signal was 8.67 upbm affinity estimate (log intensity, higher = more binding, comparable within an allelic series).
Consider CAGGGCCC, for which the binding signal was 8.37 upbm affinity estimate (log intensity, higher = more binding, comparable within an allelic series).
As to CGGCCCCC, the binding signal was 8.35 upbm affinity estimate (log intensity, higher = more binding, comparable within an allelic series).
Turning to ACCCATTA, the binding signal was 8.76 upbm affinity estimate (log intensity, higher = more binding, comparable within an allelic series).
As to ATTAGGTG, the binding signal was 8.8 upbm affinity estimate (log intensity, higher = more binding, comparable within an allelic series).

A further test concerns the target ALX3 (Homo sapiens, UniProt O95076 139-225, N203S). As to the kind of experiment: PBM; 200 nM protein, PBS. As to conditions: dsDNA, one strand shown.
Turning to CTGGCGCA, the binding signal is 7.82 upbm affinity estimate (log intensity, higher = more binding, comparable within an allelic series).
The same measure, in the same setting: the result for CGCCTGCC reads 7.7 upbm affinity estimate (log intensity, higher = more binding, comparable within an allelic series).
Still for that read-out and setting: the figure for CGGCCCCC is 7.76 upbm affinity estimate (log intensity, higher = more binding, comparable within an allelic series).
Consider CCCAGAGG, for which the binding signal is 7.62 upbm affinity estimate (log intensity, higher = more binding, comparable within an allelic series).

The target of the next test is HOXA2 (Homo sapiens, UniProt O43364 129-215). Description: PBM; 200 nM protein, PBS. As to conditions: dsDNA, one strand shown.
Sequence of HOXA2 (Homo sapiens, UniProt O43364 129-215) (O43364 129-215): as the sequence (O43364 129-215 Y150S) above, with S22Y counted along it
Take CACTGGGG: the binding signal was 7.07 upbm affinity estimate (log intensity, higher = more binding, comparable within an allelic series).
Take AGGGGGCG: the binding signal was 7.28 upbm affinity estimate (log intensity, higher = more binding, comparable within an allelic series).
With CGGCCCCC, the binding signal was 7.15 upbm affinity estimate (log intensity, higher = more binding, comparable within an allelic series).
Turning to CCGAGGGC, the binding signal was 7.2 upbm affinity estimate (log intensity, higher = more binding, comparable within an allelic series).
As for CCCAGAGG, the binding signal was 7.15 upbm affinity estimate (log intensity, higher = more binding, comparable within an allelic series).

The target of a further test is VAX1 (Homo sapiens, UniProt Q5SQQ9 86-172, K157R). As to the kind of experiment: PBM; 200 nM protein, PBS. As to conditions: dsDNA, one strand shown.
Sequence of VAX1 (Homo sapiens, UniProt Q5SQQ9 86-172, K157R) (Q5SQQ9 86-172 K157R): as the sequence (Q5SQQ9 86-172) above, with K72R counted along it
With GCCCATTA, the binding signal is 12.5 upbm affinity estimate (log intensity, higher = more binding, comparable within an allelic series).
Regarding CAGGGCCC, the binding signal was 6.99 upbm affinity estimate (log intensity, higher = more binding, comparable within an allelic series).
With CGCCTGCC, the binding signal was 7.15 upbm affinity estimate (log intensity, higher = more binding, comparable within an allelic series).

The target of the next test is HOXB6 (Homo sapiens, UniProt P17509 132-218). Description: PBM; 200 nM protein, PBS. The settings on record: dsDNA, one strand shown.
Sequence of HOXB6 (P17509 132-218): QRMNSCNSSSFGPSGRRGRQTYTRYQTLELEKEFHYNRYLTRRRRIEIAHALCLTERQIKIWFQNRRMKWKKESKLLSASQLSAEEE
As to GCCCATTA, the binding signal is 11.8 upbm affinity estimate (log intensity, higher = more binding, comparable within an allelic series).
For the sequence GGCCATTA, the binding signal is 11.8 upbm affinity estimate (log intensity, higher = more binding, comparable within an allelic series).
As for AGGGGGCG, the binding signal was 8.93 upbm affinity estimate (log intensity, higher = more binding, comparable within an allelic series).
Same read-out and setting: the result for ACCCATTA reads 11.8 upbm affinity estimate (log intensity, higher = more binding, comparable within an allelic series).
